Screening results as filed in PubChem.
Compounds with a hit are over-represented: about 10% of the library has one in this group of screens.
NPR1 antag = Natriuretic polypeptide receptor (hNpr1) antagonism - Primary qHTS | hit rate 1.6% among 76,000 | Potency, µM (top dose mostly 46.3 µM), most hits filed as inhibitors | Atrial natriuretic peptide receptor 1 (Homo sapiens), P16066 | HEK293 hNpr1 GloSensor cGMP, ANP-stimulated luminescence; calls by dose curve; also: nearly all actives have a fitted effect of over 60% in size
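Compound pre-incubated 30 min at room temperature on GloSensor-loaded HEK293 cells stably carrying hNpr1 and the pGS-40F cGMP biosensor. Stimulation uses hNppA at 0.1 nM final; luminescence is taken at baseline and 20 min post-agonist.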
HEK293 tox = Cytotoxic Profiling in HEK 293 Cell Line of Diverse Libraries Using Quantitative High-Throughput Screening | HEK 293 viability, ATP luminescence (CellTiter-Glo), 48-72 h | Potency, µM (doses to about 115 µM), most hits filed as inhibitors | hit rate 6.6% among 94,000 | AID 1345083, 2018; also: nearly all actives have a fitted effect of over 60% in size
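qHTS cytotoxicity; HEK 293, 250 cells/well; compound pinned; 48 or 72 hr, 37 degree Celsius, 5% CO2, 95% humidity; CellTiter-Glo, 10 min RT; luminescence (ATP).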
GPT2 inhibitor = Primary qHTS assay for inhibitors of Glutamate pyruvate transaminase 2 (GPT2). Alanine aminotransferase 2 (Homo sapiens), Q8TD30. Recombinant GPT2, coupled pyruvate oxidase/HRP Amplex Red fluorescence. Potency, µM (doses to about 57.7 µM), most hits filed as inhibitors. hit rate 0.25% among 100,000; also: nearly all actives have a fitted effect of over 60% in size
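GPT2 10ng/uL, a-KG 250uM, L-Ala 2mM, HEPES pH7.5 + 0.0001% Tween; 30 min RT. Then Amplex mix (PO/HRP/ThPP), 30 min RT dark, fluorescence. AOA 50uM used as positive control.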
FLuc inh = Firefly luciferase inhibition profiling of diverse chemical library using quantitative high-throughput screening | Luciferin 4-monooxygenase (Photinus pyralis), P08659 | hit rate 2.5% among 76,000 | Potency, µM (highest dose often 115 µM), most hits filed as inhibitors | purified P. pyralis luciferase, luminescence, biochemical; also: nearly all actives have a fitted effect of over 65% in size
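FLuc 10nM, D-luciferin 10uM, ATP 10uM, Mg acetate 10mM, Tris acetate pH 7.5, Tween/BSA; cpd qHTS; enzyme added last; CCD luminescence.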
NIH3T3 tox = Cytotoxic Profiling in NIH 3T3 Cell Line of Diverse Libraries Using Quantitative High-Throughput Screening; NIH 3T3 viability, CellTiter-Glo ATP luminescence, 48-72 h; Potency, µM (series often up to 96.7 µM), hits mostly inhibitors; hit rate 4.3% among 94,000; AID 1345082, 2018; also: nearly all actives have a fitted effect of over 55% in size
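Mouse fibroblast NIH 3T3 cells, 400 per well, received compound via pintool and were incubated for 48 or 72 hr prior to CellTiter-Glo ATP luminescence measurement.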
A number is an active result; 0 = inactive; ? = inconclusive; - = no result shown. Unless noted, calls follow the shape of the dose curve; as a rule, active = well fitted curve in the direction sought with a large enough effect; inconclusive = small, poorly fitted or top-dose-only effect, or another doubt; inactive = no such curve, though single readings can be large; an effect the other way counts as inactive or inconclusive.

SMILES	NPR1 antag	HEK293 tox	GPT2 inhibitor	FLuc inh	NIH3T3 tox
COc1ccccc1-c1ccc(C(=O)N2CCC(NC(=O)NC3CCCC3)CC2)cc1	-	?	0	-	?
Cc1ccc(Nc2ccnc(N3CCC(C(=O)NCC(F)F)CC3)n2)cc1	-	?	0	-	?
O=C(Nc1ccc(Cl)cc1)N1Cc2[nH]cnc2C[C@H]1c1nc(-c2ccc(F)c(Cl)c2)no1	?	?	0	7.9µM	25µM
O=C(c1ccncc1)N1CCC(Oc2ccccc2-c2nc(-c3ccccc3)no2)C1 (stereo not given)	0	40µM	0	?	?
Clc1ccccc1Cc1nc(-c2ccc(OC3CCNC3)cc2)no1 (stereo not given)	0	17.8µM	0	?	12.6µM
COCCN1CCNc2cc(NCc3ccccc3)ncc2C1	0	?	0	0	?
Cc1cccc(-c2cccc(CN3CCC(NC(=O)c4ccccc4F)CC3)c2)c1	-	?	0	-	40µM
COc1cccc(-c2cn3cc(C(=O)NCc4ccccc4)nc3s2)c1	-	?	0	-	?
O=C1CC2(CCN(C(=O)C3CCCN(C(=O)Cc4ccc(F)cc4)C3)CC2)Oc2ccccc2N1 (stereo not given)	-	?	0	-	?
O=C(Nc1cnc(-c2cccc(Cl)c2)nc1)c1ccc(F)cc1Cl	?	?	0	11µM	?
O=C(NCc1ccc(F)cc1)C1CCCN(c2nccc(Nc3ccccc3F)n2)C1 (stereo not given)	-	?	0	-	28µM
COC[C@@H]1[C@H](C(=O)NCCc2nc3ccccc3n2C)CCCN1C	-	0	0	-	0
O=C(NCc1cccc(Cl)c1)c1ccc2nnc(-c3cccc(C(F)(F)F)c3)n2c1	-	?	0	-	32µM
O=C1Nc2ccccc2CC12CCCN2CC1CCCCC1 (stereo not given)	-	?	0	-	?
O=C(NCc1cc2n(n1)CCN(C1CCCCC1)C2)c1cnn2ccccc12	0	?	0	0	?
O=C(c1nnc(COc2cc(F)cc(F)c2)n1-c1ccccc1)N1CCC[C@@H]1c1cccc(F)c1	0	?	0	0	40µM
O=C(Nc1ccccc1)c1ccc2c(c1)OCCN(c1ccccc1)C2	?	112µM	0	?	0
COCC(=O)NC1CCCN(Cc2ccc(-c3cncnc3)cc2)C1 (stereo not given)	-	0	0	-	0
CN(c1ccccc1)c1ccc2nnc(-c3cc(C(=O)Nc4ccccn4)ccn3)n2n1	0	56µM	0	0	?
CC1(CCCCN2CCOCC2)COc2ccc(C(=O)Nc3ccc4[nH]ccc4c3)cc2N1 (stereo not given)	?	?	0	0	0
COC(=O)c1cn([C@H]2CO[C@H]3[C@@H]2OC[C@H]3OC(=O)Nc2ccc(C(C)(C)C)cc2)nn1	0	0	0	0	0
CSc1ccc(-c2cccc(C(=O)NCCNC(=O)c3cccc(Cl)c3)c2)cc1	-	0	0	-	0
Cc1ccc(-c2ccccc2CN)cc1Cl	-	35µM	0	-	35µM
c1cc(N2CCCCC2)ccc1-c1n[nH]c(C2CCOC2)n1 (stereo not given)	0	0	0	6.31µM	?
COc1cccc(-c2cccc(CN3CCCC3C(=O)NC3CC3)c2)c1 (stereo not given)	-	45µM	-	-	?
CC(C)CNc1ccc2c(n1)C(C)(C(=O)Nc1ccncc1)CN(Cc1ccccc1)C2 (stereo not given)	0	32µM	0	0	22µM
CN(C)CC1(O)CCCN(Cc2ccc(Oc3ccc(Cl)cc3)cc2)C1 (stereo not given)	0	?	0	0	22.4µM
O=C(Nc1ccc(F)cc1)N1CC[C@H]2COC(=O)N2c2cc(F)ccc2C1	0	0	0	56.2µM	?
